What all share (assay): PBM; 200 nM protein, PBS
What all share (settings): dsDNA, one strand shown

Test [1] concerns the target T1, SIX6 (Homo sapiens, UniProt O95475 114-200, L167I).
T1 sequence: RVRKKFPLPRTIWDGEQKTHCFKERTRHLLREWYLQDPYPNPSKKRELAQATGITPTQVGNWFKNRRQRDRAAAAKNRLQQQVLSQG

Test [2] has as its target T2, SIX6 (Homo sapiens, UniProt O95475 114-200, L143V).
T2 sequence: T1 sequence with L30V, I54L

The target in test [3] is T3, SIX6 (Homo sapiens, UniProt O95475 114-200, H141N).
T3 sequence: T1 sequence with H28N, I54L

For test [4], the target named is T4, SIX6 (Homo sapiens, UniProt O95475 114-200, T165P).
T4 sequence: T1 sequence with T52P, I54L

Test [5] deals with T5, SIX6 (Homo sapiens, UniProt O95475 114-200, L167M).
T5 sequence: T1 sequence with I54M

Test [6] addresses T6, SIX6 (Homo sapiens, UniProt O95475 114-200, L143M).
T6 sequence: T1 sequence with L30M, I54L

Test [7] deals with T7, SIX6 (Homo sapiens, UniProt O95475 114-200, L143I).
T7 sequence: T1 sequence with L30I, I54L

Test [8] deals with T8, SIX6 (Homo sapiens, UniProt O95475 114-200, T165G).
T8 sequence: T1 sequence with T52G, I54L

In test [9] the target is T9, SIX6 (Homo sapiens, UniProt O95475 114-200, T139Q).
T9 sequence: T1 sequence with T26Q, I54L

In test [10] the target is T10, SIX6 (Homo sapiens, UniProt O95475 114-200, T165A).
T10 sequence: T1 sequence with T52A, I54L

Test [11] has as its target T11, SIX6 (Homo sapiens, UniProt O95475 114-200, L167V).
T11 sequence: T1 sequence with I54V

Test [12] deals with T12, SIX6 (Homo sapiens, UniProt O95475 114-200).
T12 sequence: T1 sequence with I54L

The target in test [13] is T13, SIX6 (Homo sapiens, UniProt O95475 114-200, T165I).
T13 sequence: T1 sequence with T52I, I54L

Among the data in publication PMC11006913 are binding signal values, retold here.

Where a chain is given by its changes, count along the chain named.

On to CGGGGACC, for which the binding signal in test [1] was 8.99 upbm affinity estimate (log intensity, higher = more binding, comparable within an allelic series); in [2], 8.83 upbm affinity estimate (log intensity, higher = more binding, comparable within an allelic series); in test [3] it was 8.99 upbm affinity estimate (log intensity, higher = more binding, comparable within an allelic series); in [4], 8.96 upbm affinity estimate (log intensity, higher = more binding, comparable within an allelic series); in test [5], 8.97 upbm affinity estimate (log intensity, higher = more binding, comparable within an allelic series); in test [6], 8.88 upbm affinity estimate (log intensity, higher = more binding, comparable within an allelic series). The binding signal was 8.86 upbm affinity estimate (log intensity, higher = more binding, comparable within an allelic series) in test [7]; 8.9 upbm affinity estimate (log intensity, higher = more binding, comparable within an allelic series) in [8]; 8.95 upbm affinity estimate (log intensity, higher = more binding, comparable within an allelic series) in [9]; 8.92 upbm affinity estimate (log intensity, higher = more binding, comparable within an allelic series) in test [10]; 8.99 upbm affinity estimate (log intensity, higher = more binding, comparable within an allelic series) in [11]; 8.89 upbm affinity estimate (log intensity, higher = more binding, comparable within an allelic series) in test [12]. In addition, in test [13], the binding signal is 8.91 upbm affinity estimate (log intensity, higher = more binding, comparable within an allelic series).

With GGCCGGAA, the binding signal is 9.02 upbm affinity estimate (log intensity, higher = more binding, comparable within an allelic series) in test [1]; 8.91 upbm affinity estimate (log intensity, higher = more binding, comparable within an allelic series) in [2]; 8.94 upbm affinity estimate (log intensity, higher = more binding, comparable within an allelic series) in test [3]; 9.01 upbm affinity estimate (log intensity, higher = more binding, comparable within an allelic series) in [4]; 8.98 upbm affinity estimate (log intensity, higher = more binding, comparable within an allelic series) in [5]; 9 upbm affinity estimate (log intensity, higher = more binding, comparable within an allelic series) in test [6]. Also, the binding signal in test [7] was 8.95 upbm affinity estimate (log intensity, higher = more binding, comparable within an allelic series); in test [8] it was 8.98 upbm affinity estimate (log intensity, higher = more binding, comparable within an allelic series); in test [9], 9.04 upbm affinity estimate (log intensity, higher = more binding, comparable within an allelic series); in test [10] it was 8.94 upbm affinity estimate (log intensity, higher = more binding, comparable within an allelic series); in test [11] it was 9.02 upbm affinity estimate (log intensity, higher = more binding, comparable within an allelic series); in [12] it was 8.92 upbm affinity estimate (log intensity, higher = more binding, comparable within an allelic series). Besides, in test [13], the binding signal was 8.95 upbm affinity estimate (log intensity, higher = more binding, comparable within an allelic series).

GGCCGCCA: the binding signal in test [1] is 8.71 upbm affinity estimate (log intensity, higher = more binding, comparable within an allelic series); in test [2], 8.68 upbm affinity estimate (log intensity, higher = more binding, comparable within an allelic series); in test [3] it was 8.73 upbm affinity estimate (log intensity, higher = more binding, comparable within an allelic series); in [4], 8.9 upbm affinity estimate (log intensity, higher = more binding, comparable within an allelic series); in [5], 8.74 upbm affinity estimate (log intensity, higher = more binding, comparable within an allelic series); in [6], 8.71 upbm affinity estimate (log intensity, higher = more binding, comparable within an allelic series). Besides, the binding signal was 8.7 upbm affinity estimate (log intensity, higher = more binding, comparable within an allelic series) in [7]; 8.66 upbm affinity estimate (log intensity, higher = more binding, comparable within an allelic series) in test [8]; 8.63 upbm affinity estimate (log intensity, higher = more binding, comparable within an allelic series) in test [9]; 8.66 upbm affinity estimate (log intensity, higher = more binding, comparable within an allelic series) in test [10]; 8.8 upbm affinity estimate (log intensity, higher = more binding, comparable within an allelic series) in [11]; 8.68 upbm affinity estimate (log intensity, higher = more binding, comparable within an allelic series) in [12]. Also, in [13], the binding signal was 8.7 upbm affinity estimate (log intensity, higher = more binding, comparable within an allelic series).

Regarding TGATATCA, the binding signal in [1] was 11.6 upbm affinity estimate (log intensity, higher = more binding, comparable within an allelic series); in [2], 10.5 upbm affinity estimate (log intensity, higher = more binding, comparable within an allelic series); in [3], 11.6 upbm affinity estimate (log intensity, higher = more binding, comparable within an allelic series); in test [4], 9.86 upbm affinity estimate (log intensity, higher = more binding, comparable within an allelic series); in test [5], 11 upbm affinity estimate (log intensity, higher = more binding, comparable within an allelic series); in test [6] it was 11.4 upbm affinity estimate (log intensity, higher = more binding, comparable within an allelic series). In addition, the binding signal in [7] is 10.5 upbm affinity estimate (log intensity, higher = more binding, comparable within an allelic series); in test [8] it was 11.6 upbm affinity estimate (log intensity, higher = more binding, comparable within an allelic series); in test [9], 11.6 upbm affinity estimate (log intensity, higher = more binding, comparable within an allelic series); in [10], 11.6 upbm affinity estimate (log intensity, higher = more binding, comparable within an allelic series); in test [11] it was 11.6 upbm affinity estimate (log intensity, higher = more binding, comparable within an allelic series); in test [12], 11.3 upbm affinity estimate (log intensity, higher = more binding, comparable within an allelic series). Besides, in test [13], the binding signal is 11.4 upbm affinity estimate (log intensity, higher = more binding, comparable within an allelic series).

Take GGATATCA: the binding signal in test [1] was 11.4 upbm affinity estimate (log intensity, higher = more binding, comparable within an allelic series); in test [2], 10.4 upbm affinity estimate (log intensity, higher = more binding, comparable within an allelic series); in test [3], 11.4 upbm affinity estimate (log intensity, higher = more binding, comparable within an allelic series); in [4] it was 9.53 upbm affinity estimate (log intensity, higher = more binding, comparable within an allelic series); in test [5], 10.9 upbm affinity estimate (log intensity, higher = more binding, comparable within an allelic series); in test [6], 11.1 upbm affinity estimate (log intensity, higher = more binding, comparable within an allelic series). In addition, the binding signal is 10.4 upbm affinity estimate (log intensity, higher = more binding, comparable within an allelic series) in test [7]; 11.3 upbm affinity estimate (log intensity, higher = more binding, comparable within an allelic series) in test [8]; 11.2 upbm affinity estimate (log intensity, higher = more binding, comparable within an allelic series) in test [9]; 11.3 upbm affinity estimate (log intensity, higher = more binding, comparable within an allelic series) in [10]; 11.2 upbm affinity estimate (log intensity, higher = more binding, comparable within an allelic series) in [11]; 11.2 upbm affinity estimate (log intensity, higher = more binding, comparable within an allelic series) in test [12]. Moreover, the binding signal in test [13] was 11.2 upbm affinity estimate (log intensity, higher = more binding, comparable within an allelic series).

On to GATATCCA, for which the binding signal in test [1] was 11.1 upbm affinity estimate (log intensity, higher = more binding, comparable within an allelic series); in test [2], 10.3 upbm affinity estimate (log intensity, higher = more binding, comparable within an allelic series); in test [3], 11 upbm affinity estimate (log intensity, higher = more binding, comparable within an allelic series); in test [4] it was 9.81 upbm affinity estimate (log intensity, higher = more binding, comparable within an allelic series); in test [5] it was 10.7 upbm affinity estimate (log intensity, higher = more binding, comparable within an allelic series); in [6] it was 10.9 upbm affinity estimate (log intensity, higher = more binding, comparable within an allelic series). Also, the binding signal in test [7] was 10.3 upbm affinity estimate (log intensity, higher = more binding, comparable within an allelic series); in test [8], 11.1 upbm affinity estimate (log intensity, higher = more binding, comparable within an allelic series); in [9], 11 upbm affinity estimate (log intensity, higher = more binding, comparable within an allelic series); in test [10] it was 11 upbm affinity estimate (log intensity, higher = more binding, comparable within an allelic series); in [11], 10.9 upbm affinity estimate (log intensity, higher = more binding, comparable within an allelic series); in [12], 10.9 upbm affinity estimate (log intensity, higher = more binding, comparable within an allelic series). In test [13], the binding signal was 10.8 upbm affinity estimate (log intensity, higher = more binding, comparable within an allelic series).
